Experimental data published in PubChem BioAssay AID504380 (National Center for Advancing Translational Sciences (NCATS), 2011).
Activity calls are given as the source filed them. No rule for the calls is given here.

assay: RT-PCR Analysis of TSH-dependent transcripts in primary cultures of human thyrocytes; conditions: RT-PCR mRNA levels, 48 h; DIO2 mRNA change: measured here: DIO2 transcript; NIS mRNA change: measured here: NIS transcript, concentration not given here; TG mRNA change: concentration not given here; TPO mRNA change: measured here: TPO transcript, concentration not given here; TSHR mRNA change: measured here: TSHR transcript, concentration not given here
Text: TSH is an alpha/beta heterodimeric glycoprotein hormone secreted from the anterior pituitary gland which belongs to the glycoprotein hormone family. The actions of TSH are mediated by a seven-transmembrane receptor, which upon TSH binding couples preferentially to the G-alpha (s) protein (Gs), resulting in activation of adenylate cyclase and increase in cyclic adenosine 3', 5' monophosphate (cAMP). The TSH receptor (THSR) is mainly expressed in thyroid follicular cells and regulates their growth and function. This cell based assay was conducted on a TSHR transfected HEK 293 cell line, measuring cAMP stimulation using antibody-based Homogeneous Time Resolved Fluorescence (HTRF). Our goal is to identify small molecules that will inhibit (antagonize) the thyroid-stimulating hormone receptor (TSHR), a member of the 7 transmembrane-spanning receptor (7TMR) family of cell surface receptors. TSHR-mediated hyperthyroidism is important in thyroid pathology. The development of small molecule antagonists of TSHR may lead to therapeutic approaches for TSHR-mediated hyperthyroidism caused by constitutively activating mutations or stimulating auto-antibodies associated with Graves' disease. Graves' disease is the leading cause of hyperthyroidism and is caused by autoantibodies that stimulate TSHR (TsAbs) causing thyroid growth and unregulated overproduction of thyroid hormones and existing treatments have liabilities (agranulocytosis). In addition, TSHRs are known to be expressed in multiple extrathyroidal tissues including bone, brain, kidney, testis, fat and cells of the immune system but the role of the TSHR in these tissues is not clear. Therefore, TSHR antagonists/inverse agonists could be used as probes of extrathyroidal TSHR function. Finally, TSHR inverse agonists, which are a subclass of antagonists that inhibit agonist-independent (or basal or constitutive) TSHR signaling, could be used to inhibit TSH-independent signaling in patients with recurrent or metastatic thyroid cancer who are receiving thyroid hormone to suppress TSH. This assays looks for effects on TSH-dependent functions in primary human thyrocytes. Total RNA is purified using RNeasy Micro kits. RT-PCR is performed in 25-ul reactions using cDNA prepared from 100 ng or less of total RNA and Universal PCR Master Mix (Applied Biosystems). mRNA levels are measured using primers and probes from Applied Biosystems. Quantitative RT-PCR results are normalized to GAPDH to correct for differences in RNA input.
Thyroid tissue samples were collected from normal thyroid tissue from patients undergoing total thyroidectomy for thyroid cancer at the National Institutes of Health Clinical Center. Surgical specimens were maintained in Hanks' balanced salt solution (HBSS) on ice, minced into small pieces, and digested with 3 mg/ml collagenase type IV (Life Technologies). Monodispersed cells were plated in 10 ml DMEM with 10% FBS in 10-cm tissue culture dishes and incubated at 37C in a humidified5%CO2 incubator, and after 24 h, the primary cultures of adherent thyroid cells were obtained. For determination of thyroglobulin (TG), thyroid peroxidase (TPO), TSHR, sodium iodide symporter (NIS), or deiodinase type 2 (DIO2) mRNAexpression, thyrocytes were seeded into 12-well plates at a density of 1 x 10^5 cells per well. The cells were incubated in DMEM with 2% FBS and 1 mM 3-isobutyl-1-methylxanthine (IBMX) for 48 h in the presence or absence of compound.

For `COc1ccc(C2Nc3ccccc3C(=O)N2Cc2ccco2)cc1COc1c(C)cccc1C` (stereo not given), which NIS mRNA change is on record?
Its NIS mRNA change is -35%.

And the TG mRNA change?
Its TG mRNA change is -71% (active).

And the TSHR mRNA change?
The TSHR mRNA change was -33%.

And the TPO mRNA change?
The TPO mRNA change was -40%.

And the DIO2 mRNA change?
Its DIO2 mRNA change is 0%.
